For some assays here: Entries with a potency or affinity are not part of this list.

Holding throughout (set-up): scale not given: direction of the effect not stated beside the values
Experiment [1] concerns the target Protein translocase subunit SecA (Escherichia coli (strain K12)) (UniProt P10408). Briefly: Assay to Identify E. coli SecA ATPase Inhibitors. The class given is functional. The conditions noted are these: 30 µM.
Experiment [2] has as its target T1, Ubiquitin-activating enzyme e1, putative (Leishmania donovani (strain BPK282A1)) (UniProt E9BSI1).
T1 sequence (whole entry): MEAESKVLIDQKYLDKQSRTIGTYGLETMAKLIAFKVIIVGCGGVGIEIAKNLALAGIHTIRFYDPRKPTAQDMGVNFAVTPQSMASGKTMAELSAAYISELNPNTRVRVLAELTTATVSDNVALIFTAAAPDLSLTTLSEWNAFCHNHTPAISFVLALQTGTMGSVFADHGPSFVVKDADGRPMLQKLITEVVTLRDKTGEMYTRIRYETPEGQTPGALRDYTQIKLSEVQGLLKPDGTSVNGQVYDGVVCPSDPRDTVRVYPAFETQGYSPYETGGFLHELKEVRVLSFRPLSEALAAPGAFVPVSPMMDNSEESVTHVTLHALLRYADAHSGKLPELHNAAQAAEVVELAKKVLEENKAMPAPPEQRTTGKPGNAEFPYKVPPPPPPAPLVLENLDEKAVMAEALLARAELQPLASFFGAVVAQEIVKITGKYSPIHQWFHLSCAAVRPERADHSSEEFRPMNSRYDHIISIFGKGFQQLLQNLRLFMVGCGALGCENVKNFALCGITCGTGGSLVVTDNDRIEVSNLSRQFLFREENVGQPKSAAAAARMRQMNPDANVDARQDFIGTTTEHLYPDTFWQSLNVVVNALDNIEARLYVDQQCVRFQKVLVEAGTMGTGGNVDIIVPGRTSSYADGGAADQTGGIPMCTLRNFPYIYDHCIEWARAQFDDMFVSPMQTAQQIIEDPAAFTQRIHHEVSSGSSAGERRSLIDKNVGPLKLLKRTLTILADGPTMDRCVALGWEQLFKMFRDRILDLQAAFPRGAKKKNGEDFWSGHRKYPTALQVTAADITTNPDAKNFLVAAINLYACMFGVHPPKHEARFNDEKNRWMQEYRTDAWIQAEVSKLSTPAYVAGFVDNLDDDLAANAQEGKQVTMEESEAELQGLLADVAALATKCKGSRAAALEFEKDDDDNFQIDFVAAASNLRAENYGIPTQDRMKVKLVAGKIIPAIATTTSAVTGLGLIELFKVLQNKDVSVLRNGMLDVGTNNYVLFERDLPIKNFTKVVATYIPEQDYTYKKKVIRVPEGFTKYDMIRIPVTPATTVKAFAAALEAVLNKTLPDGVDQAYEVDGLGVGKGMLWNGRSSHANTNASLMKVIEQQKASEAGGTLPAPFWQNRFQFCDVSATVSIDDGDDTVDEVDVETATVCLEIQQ
The experiment can be described thus: Leishmania donovani Ubiquitin Activating Enzyme (LdE1). The experiment is classed as functional. The conditions noted are these: 30 µM.

Experiment [3] concerns the target AMP-activated protein kinase, AMPK (Homo sapiens) (UniProt P54646+O43741+P54619+Q9UGJ0+Q9Y478+Q13131+Q9UGI9). The experiment can be described thus: AMP-dependent Kinase enzyme assay. An in vitro enzyme assay that detects ADP turnover that is directly proportional to AMPK activity. This uses naive AMPK that is activated during the assay with MK-8722. The class given is functional. The conditions noted are these: 30 µM.

Experiment [4] concerns the target Sialic acid-binding Ig-like lectin 9 (Homo sapiens) (UniProt Q9Y336). Briefly: Hs-Siglec9 ALPHAscreen SOP 20170721. The conditions noted are these: 10 µM.
Experiment [5] has as its system Trypanosoma cruzi. Briefly: Trypanosoma cruzi phosphomannomutase and mannose-1-phosphate guanylyltransferase assay. The experiment is classed as functional. As to conditions: 10 µM.
Experiment [6] deals with T2, Arginase-2, mitochondrial (Homo sapiens) (UniProt P78540).
T2 sequence (whole entry): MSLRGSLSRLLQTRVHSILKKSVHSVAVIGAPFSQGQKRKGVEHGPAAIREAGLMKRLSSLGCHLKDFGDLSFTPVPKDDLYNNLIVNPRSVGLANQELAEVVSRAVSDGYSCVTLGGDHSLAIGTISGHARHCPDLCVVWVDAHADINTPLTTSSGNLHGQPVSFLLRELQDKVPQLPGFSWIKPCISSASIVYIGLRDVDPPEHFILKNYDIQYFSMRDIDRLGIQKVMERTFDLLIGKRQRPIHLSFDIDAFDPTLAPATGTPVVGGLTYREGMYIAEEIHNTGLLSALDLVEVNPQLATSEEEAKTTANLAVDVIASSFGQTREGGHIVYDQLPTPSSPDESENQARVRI
Briefly: in vitro enzyme assay to detect the production of urea directly proportional to the activity of Arginase II. Further: in the data most compounds retested in dose-response had high values. The class given is functional. The conditions noted are these: 33.3 µM.

Experiment [7] concerns the target T3, Proteasome subunit beta (Trypanosoma cruzi) (UniProt O96673).
T3 sequence (whole entry): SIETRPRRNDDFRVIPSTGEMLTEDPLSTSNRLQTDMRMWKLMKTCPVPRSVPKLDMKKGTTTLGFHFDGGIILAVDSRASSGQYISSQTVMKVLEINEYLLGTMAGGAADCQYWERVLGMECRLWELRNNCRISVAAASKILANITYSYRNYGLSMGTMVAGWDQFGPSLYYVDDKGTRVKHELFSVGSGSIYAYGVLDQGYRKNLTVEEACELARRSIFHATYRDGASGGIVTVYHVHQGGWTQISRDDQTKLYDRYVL
The experiment can be described thus: Trypanosoma cruzi proteasome chymotrypsin-like activity (TcProtChymo) assay. Further: in the data most compounds retested in dose-response had high values. The class given is functional. The conditions noted are these: 9.37 µM.

Experiment [8] is filed under the species Homo sapiens. The experiment can be described thus: To identify inhibition of the IFN signalling (Jak-Stat) pathway via expression of an eGFP reporter gene under the control of an IFN-stimulated response element (ISRE) containing MxA promoter. The class given is functional. The conditions noted are these: 30 µM.
The target in experiment [9] is T4, Tyrosyl-tRNA synthetase, putative (Trypanosoma cruzi (strain CL Brener)) (UniProt Q4DSP6).
T4 sequence (whole entry): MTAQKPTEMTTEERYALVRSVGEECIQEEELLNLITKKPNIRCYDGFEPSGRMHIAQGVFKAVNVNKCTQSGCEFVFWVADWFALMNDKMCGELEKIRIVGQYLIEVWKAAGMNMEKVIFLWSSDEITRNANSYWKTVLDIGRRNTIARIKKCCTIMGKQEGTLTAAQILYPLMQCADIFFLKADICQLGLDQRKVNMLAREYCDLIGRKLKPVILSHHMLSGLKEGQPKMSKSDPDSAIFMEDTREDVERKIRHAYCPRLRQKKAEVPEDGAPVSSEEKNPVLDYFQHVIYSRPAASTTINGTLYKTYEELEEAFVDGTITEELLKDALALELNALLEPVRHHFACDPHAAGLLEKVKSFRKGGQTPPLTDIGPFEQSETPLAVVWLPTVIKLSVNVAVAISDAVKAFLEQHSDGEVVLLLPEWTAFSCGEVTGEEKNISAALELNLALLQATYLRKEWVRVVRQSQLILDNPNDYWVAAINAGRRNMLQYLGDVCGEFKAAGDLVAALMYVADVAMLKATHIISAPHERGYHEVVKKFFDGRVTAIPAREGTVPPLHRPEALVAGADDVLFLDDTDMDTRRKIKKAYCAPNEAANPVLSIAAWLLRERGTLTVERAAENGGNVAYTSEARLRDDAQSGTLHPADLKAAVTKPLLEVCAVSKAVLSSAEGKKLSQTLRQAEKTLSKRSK
The experiment can be described thus: Trypanosoma cruzi tyrosyl tRNA synthetase (TcYRS) _High Tyrosine SOP. Further: in the data most compounds retested in dose-response had high values. The class given is functional. The conditions noted are these: 30 µM.

The target in experiment [10] is T4, Tyrosyl-tRNA synthetase, putative (Trypanosoma cruzi (strain CL Brener)). The experiment can be described thus: Trypanosoma cruzi tyrosyl tRNA synthetase (TcYRS) SOP. The experiment is classed as functional. As to conditions: 30 µM.
For experiment [11], the target named is Chromo domain-containing protein 1 (Saccharomyces cerevisiae (strain ATCC 204508 / S288c) (Baker's yeast)) (UniProt P32657). Briefly: ScCHD-1 Enzyme Inhibition Assay. Further: in the data most compounds retested in dose-response had high values. As to conditions: 30 µM. The class given is functional.
Chromo domain-containing protein 1 (Saccharomyces cerevisiae (strain ATCC 204508 / S288c) (Baker's yeast)), sequence (P32657 whole entry, the tested form may be a part): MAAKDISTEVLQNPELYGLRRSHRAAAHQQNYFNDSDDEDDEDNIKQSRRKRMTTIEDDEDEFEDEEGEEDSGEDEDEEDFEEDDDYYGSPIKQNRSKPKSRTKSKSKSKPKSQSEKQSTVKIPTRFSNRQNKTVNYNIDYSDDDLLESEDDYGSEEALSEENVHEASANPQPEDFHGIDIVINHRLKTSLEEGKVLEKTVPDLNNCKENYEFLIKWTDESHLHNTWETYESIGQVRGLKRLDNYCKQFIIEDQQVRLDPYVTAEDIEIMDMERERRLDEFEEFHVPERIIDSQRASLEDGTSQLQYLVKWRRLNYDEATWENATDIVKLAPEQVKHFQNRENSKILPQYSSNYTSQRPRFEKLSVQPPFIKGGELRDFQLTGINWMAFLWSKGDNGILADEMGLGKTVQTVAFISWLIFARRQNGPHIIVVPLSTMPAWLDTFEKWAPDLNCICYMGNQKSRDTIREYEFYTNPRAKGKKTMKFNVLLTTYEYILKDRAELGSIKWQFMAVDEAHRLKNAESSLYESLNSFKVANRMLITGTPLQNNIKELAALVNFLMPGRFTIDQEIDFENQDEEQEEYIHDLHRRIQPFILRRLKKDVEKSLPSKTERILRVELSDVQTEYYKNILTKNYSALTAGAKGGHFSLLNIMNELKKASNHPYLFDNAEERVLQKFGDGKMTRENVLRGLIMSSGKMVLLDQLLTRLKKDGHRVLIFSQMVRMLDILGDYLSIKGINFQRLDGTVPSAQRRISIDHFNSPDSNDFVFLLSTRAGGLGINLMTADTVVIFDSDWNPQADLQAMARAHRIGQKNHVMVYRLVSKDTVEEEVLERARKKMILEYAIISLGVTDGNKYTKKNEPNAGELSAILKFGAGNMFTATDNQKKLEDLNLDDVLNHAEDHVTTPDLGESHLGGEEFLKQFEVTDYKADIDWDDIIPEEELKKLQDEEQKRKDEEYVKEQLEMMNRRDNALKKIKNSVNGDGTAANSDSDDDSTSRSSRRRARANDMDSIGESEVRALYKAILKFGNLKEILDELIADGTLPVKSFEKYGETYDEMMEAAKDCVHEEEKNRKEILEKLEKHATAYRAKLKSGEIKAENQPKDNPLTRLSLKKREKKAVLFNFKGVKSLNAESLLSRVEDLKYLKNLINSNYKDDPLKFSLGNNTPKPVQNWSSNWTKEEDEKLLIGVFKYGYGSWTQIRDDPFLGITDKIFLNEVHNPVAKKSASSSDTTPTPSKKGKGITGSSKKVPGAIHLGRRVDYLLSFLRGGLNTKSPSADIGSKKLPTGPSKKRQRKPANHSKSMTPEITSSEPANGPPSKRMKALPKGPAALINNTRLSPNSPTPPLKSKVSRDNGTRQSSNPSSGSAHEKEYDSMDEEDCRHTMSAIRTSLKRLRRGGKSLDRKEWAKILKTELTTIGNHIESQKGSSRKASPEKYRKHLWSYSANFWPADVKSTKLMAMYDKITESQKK

Protein translocase subunit SecA (Escherichia coli (strain K12)), sequence (P10408 whole entry): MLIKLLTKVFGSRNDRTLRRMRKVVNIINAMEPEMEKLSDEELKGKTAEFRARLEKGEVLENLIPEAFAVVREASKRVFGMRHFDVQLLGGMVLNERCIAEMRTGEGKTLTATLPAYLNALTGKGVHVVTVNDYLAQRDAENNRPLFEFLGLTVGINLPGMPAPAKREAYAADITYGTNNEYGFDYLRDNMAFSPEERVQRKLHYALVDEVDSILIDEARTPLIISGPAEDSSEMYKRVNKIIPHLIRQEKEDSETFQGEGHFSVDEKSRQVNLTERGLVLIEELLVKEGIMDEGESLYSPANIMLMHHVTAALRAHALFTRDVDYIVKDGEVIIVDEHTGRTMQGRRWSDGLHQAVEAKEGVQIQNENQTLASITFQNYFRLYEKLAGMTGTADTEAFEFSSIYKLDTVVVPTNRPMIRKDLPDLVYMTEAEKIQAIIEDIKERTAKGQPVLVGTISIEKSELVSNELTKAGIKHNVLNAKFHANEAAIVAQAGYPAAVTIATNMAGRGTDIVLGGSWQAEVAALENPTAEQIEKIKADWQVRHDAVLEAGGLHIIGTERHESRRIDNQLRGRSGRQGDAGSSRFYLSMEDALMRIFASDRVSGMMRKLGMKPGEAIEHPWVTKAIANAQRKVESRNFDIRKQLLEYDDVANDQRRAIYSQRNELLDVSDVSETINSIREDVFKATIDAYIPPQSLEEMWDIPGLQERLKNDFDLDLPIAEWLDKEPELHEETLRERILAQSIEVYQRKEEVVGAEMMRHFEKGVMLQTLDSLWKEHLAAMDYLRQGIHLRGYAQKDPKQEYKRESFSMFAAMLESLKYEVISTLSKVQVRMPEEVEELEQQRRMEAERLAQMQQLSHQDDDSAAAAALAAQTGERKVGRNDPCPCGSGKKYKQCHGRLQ
Sialic acid-binding Ig-like lectin 9 (Homo sapiens), sequence (Q9Y336 whole entry): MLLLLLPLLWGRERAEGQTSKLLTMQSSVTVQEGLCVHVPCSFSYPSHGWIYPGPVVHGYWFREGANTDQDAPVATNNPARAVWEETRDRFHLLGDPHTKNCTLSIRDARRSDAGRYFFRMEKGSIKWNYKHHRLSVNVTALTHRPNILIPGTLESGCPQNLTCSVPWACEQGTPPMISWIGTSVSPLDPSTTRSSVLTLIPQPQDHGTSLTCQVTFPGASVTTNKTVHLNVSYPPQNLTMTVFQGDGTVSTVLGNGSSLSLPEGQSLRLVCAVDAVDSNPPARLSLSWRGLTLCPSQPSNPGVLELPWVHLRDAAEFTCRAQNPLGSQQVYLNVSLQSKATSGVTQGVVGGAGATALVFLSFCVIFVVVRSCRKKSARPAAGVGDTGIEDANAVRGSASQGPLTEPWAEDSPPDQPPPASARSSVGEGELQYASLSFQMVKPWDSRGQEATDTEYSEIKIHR

Take `O=c1c2ccccc2nc2n1CCN(Cc1cccs1)CC2`: the Percent Effect was -2.59% in [1]; 20.3% in experiment [2]; 9.44% in experiment [3]; 0.538% in experiment [4]; 1.98% in experiment [5]; -4.41% in [6]. For the same compound, the Percent Effect in experiment [7] is 17%; in [8], 23.7%; in [9], 5.38%; in experiment [10], 14.3%; in [11] it was -12.4%.

As to `O=C(C1CC=CC1)N1CCc2c(COCc3ccncc3)cncc2C1`, the Percent Effect was 0.346% in [1]; 5.48% in experiment [2]; 3.39% in [3]; 12.2% in experiment [4]; 0.198% in [5]; -1.2% in experiment [6]. The Percent Effect in experiment [7] is 29.9%; in experiment [8], -4.59%; in [9], 11.5%; in experiment [10], 11.1%; in experiment [11] it was -4.36%.

For the compound `Cc1ccc(CNCc2nnc3n2CCCC3C(F)(F)F)s1` (stereo not given), the Percent Effect in experiment [1] was -1.65%; in [2], 8%; in experiment [3], -7.92%; in [4] it was 8.27%; in [5], 5.36%; in experiment [6], 4.69%. Besides, the Percent Effect is 18% in experiment [7]; 11.4% in [8]; 9.29% in experiment [9]; 21% in experiment [10]; -5.37% in experiment [11].

Take `Oc1nc(N2CCOCC2)nc2c1CCN(Cc1cccnc1)CC2`: the Percent Effect in [1] is -4.93%; in experiment [2], 6.76%; in experiment [3] it was 7.05%; in experiment [4], 1.25%; in experiment [5], -1.98%; in experiment [6] it was -3.48%. Moreover, the Percent Effect in [7] is 5.15%; in experiment [8], 3.87%; in [9], 4.3%; in [10] it was 11.7%; in [11], -8.38%.

On to `O=C(NC1CCCC1)NC1CCC(C(=O)N2CCSCC2)CC1` (stereo not given), for which the Percent Effect in [1] was -4.05%; in experiment [2] it was 2.6%; in experiment [3], 5.55%; in experiment [4], 0.598%; in experiment [5], -5.61%; in [6], -2.76%. Also, the Percent Effect in experiment [7] was 3.33%; in experiment [8], 23.7%; in experiment [9], 2.15%; in experiment [10], -1.24%; in experiment [11], -0.623%.

With `COCC(=O)N1CCCn2c(CN3CCCCC3)nnc2C1`, the Percent Effect in experiment [1] is -0.412%; in experiment [2] it was 11%; in [3], 1.87%; in experiment [4], 4.92%; in experiment [5] it was -5.95%; in experiment [6] it was -2.4%. For the same compound, the Percent Effect in experiment [7] was 22.7%; in experiment [8] it was 24%; in experiment [9], 7.29%; in [10], 11.1%; in experiment [11] it was -5.31%.

In the case of `Cc1noc(C)c1C(=O)N(C)Cc1nc(-c2ccccn2)no1`, the Percent Effect in [1] was -7.17%; in [2], 2.67%; in experiment [3], -0.593%; in experiment [4], 19%; in experiment [5], 2.43%; in experiment [6] it was 4.69%. For the same compound, the Percent Effect in experiment [7] was 4.53%; in [8] it was -1.43%; in [9], 4.92%; in [10], 11.1%; in experiment [11] it was -3.45%.

Consider `Cn1ncc2c(=O)[nH]c(N3CCN(C(=O)c4ccsc4)CC3)nc21`, for which the Percent Effect in experiment [1] was -5.57%; in [2], 2.7%; in experiment [3] it was 2.37%; in [4], -0.0131%; in [5] it was -6.32%; in experiment [6], 17.2%. Moreover, the Percent Effect in experiment [7] was 3.24%; in experiment [8] it was 25%; in experiment [9], -1.48%; in [10], -11.1%; in experiment [11], 1.01%.

In the case of `Cn1cnc(S(=O)(=O)NCCCN2CCCCCC2)c1Cl`, the Percent Effect was -4.4% in [1]; 8.11% in experiment [2]; -5.51% in [3]; 10.5% in [4]; -3.49% in experiment [5]; 1.6% in experiment [6]. The Percent Effect in [7] was 6.49%; in [8], 4.76%; in experiment [9], 5.42%; in experiment [10], 6.17%; in [11] it was -6.58%.

`CNC(=O)[C@H]1CCS(=O)(=O)[C@@H]2CN(Cc3ccc(OC)cc3)C[C@H]12`: the Percent Effect in experiment [1] was determined as 0.0608%; in experiment [2] it was 2.7%; in [3] it was 3.94%; in experiment [4], 2.93%; in experiment [5], 2.34%; in experiment [6], 35.4%. Besides, the Percent Effect was -0.592% in experiment [7]; 2.35% in [8]; 82.2% in experiment [9]; 6.1% in [10]; 2.99% in experiment [11].

For the origin of these results see ChEMBL document CHEMBL3988442, “University of Dundee, Small-Polar-MMV Screening Library” (2021).
